Where “and” joins values, the source holds several entries; their conditions need not be identical. Equal entries are not always repeated. Structures can show the parent of a compound that is named as a salt. Hit rate of the full screen: of about 5,800 compounds, about 620 (11%) showed activity. The sample as a whole holds a higher share of actives than the screen did. Unmarked numbers belong to inactive results.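 How the source made its calls: active = score above a cut-off or among the top three wells of a plate; in these data no inactive exceeds 0.85.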

For the test, the system named is primary human hepatic stellate cells (donor 1). Briefly: scaled lipid accumulation score (0 = DMSO-like, 1 = nortriptyline-like); higher = stronger HSC inactivation (lipid re-accumulation), active = hit call of the paper. Conditions: 48 h.
Where [1] appears, read: library stock concentration: 10 mM.
Setting [2] is: library stock concentration: 3.33 mM.
The mark [3] stands for this setting: library stock concentration: 80 uM.
Where [4] appears, read: library stock concentration: 400 uM.
[5] abbreviates: library stock concentration: 2 mM.

Turning to `C[N+](C)(C)CCO.[Br-]` [Choline bromide], the “scaled lipid accumulation score” value under setting [1] is at most 0.
Turning to `CC(C)C[C@@H]1NC(=O)[C@H](CCCN)NC(=O)[C@H](C(C)C)NC(=O)[C@H](Cc2ccc(O)cc2)N[C@@H](CCC(=O)O)C(=O)N[C@@H](CC(N)=O)C(=O)[C@@H](Cc2ccccc2)NC(=O)[C@H](Cc2ccccc2)NC(=O)[C@@H]2CCCN2C(=O)[C@@H](Cc2ccccc2)NC1=O` [Tyrothricin], the “scaled lipid accumulation score” value by setting is: (library stock concentration: 1.6 mM) at most 0; under setting [1], at most 0.
For the compound `COC(=O)CCCCCCC1C(O)CC(O)C1CCC(O)CSc1ccccc1F` (stereo not drawn), the “scaled lipid accumulation score” value (library stock concentration: 1 mM) was at most 0.
Regarding `CC(=O)O/N=C1\C(=O)N(Cc2cc(Cl)ccc2Cl)c2ccc(Cl)cc21`, the “scaled lipid accumulation score” value reads like this: under setting [2], at most -0.009; under setting [1], at most 0.
As for `NC(C(=O)O)c1cc(O)cc(O)c1` (racemic), the “scaled lipid accumulation score” value under setting [1] is 0.017.
As for `C[C@H](O)[C@H](O)[C@@H](O)[C@@H](O)C=O` [L-(+)-Rhamnose Monohydrate], the “scaled lipid accumulation score” value runs as follows: under setting [2], at most 0; under setting [1], at most 0.
As for `CC(C)Nc1cccnc1N1CCN(C(=O)c2cc3cc(NS(C)(=O)=O)ccc3[nH]2)CC1` [Delavirdine mesylate], the “scaled lipid accumulation score” value (library stock concentration: 4.4 mM) was at most -0.006.
Take `COc1cc(Nc2ncc3ccn(-c4cccc(CCC#N)c4)c3n2)cc(OC)c1OC` [Keratinocyte Differentiation Inducer]: under setting [2], the “scaled lipid accumulation score” value is 0.501 and ≤ 0.
Regarding `C=CC(=O)Nc1cccc(Nc2nc(Nc3ccc(OCCOC)cc3)ncc2F)c1`, the “scaled lipid accumulation score” value is at most -0.009 under setting [2] and 0.576 under setting [1].
On to `COc1cc(Nc2ncc3c(n2)-c2ccc(Cl)cc2C(c2c(F)cccc2OC)=NC3)ccc1C(=O)O` [Alisertib], for which the “scaled lipid accumulation score” value under setting [3] is at most 0, the “scaled lipid accumulation score” value under setting [4] was at most 0, the “scaled lipid accumulation score” value under setting [5] was at most 0 and the “scaled lipid accumulation score” value under setting [1] was at most 0.
With `COc1cc(Nc2ncc3c(n2)-c2ccc(Cl)cc2C(c2c(F)cccc2OC)=NC3)ccc1C(=O)O` [Alisertib (MLN8237)], the “scaled lipid accumulation score” value is at most 0 under setting [2] and at most 0 under setting [1].
Turning to `C=CC(=O)Nc1cccc(Nc2nc(Nc3ccc(OCCOC)cc3)ncc2F)c1` [Spebrutinib], the “scaled lipid accumulation score” value by setting is: under setting [3], at most -0.001; under setting [4], at most -0.001; under setting [5], at most -0.001; under setting [1], 0.202.
As for `COc1cc(Nc2ncc(F)c(Nc3ccc4c(n3)N(COP(=O)(O)O)C(=O)C(C)(C)O4)n2)cc(OC)c1OC` [Fostamatinib (R788)] [listing 1 of 2 here], under setting [1], the “scaled lipid accumulation score” value is 1.01 (active).
As to `COc1cc(Nc2ncc(F)c(Nc3ccc4c(n3)NC(=O)C(C)(C)O4)n2)cc(OC)c1OC` [listing 1 of 2 here], the “scaled lipid accumulation score” value is at most 0 under setting [3], 0.072 under setting [4], 0.159 under setting [5] and 0.03 under setting [2].
As to `COc1cc(Nc2ncc(F)c(Nc3ccc4c(n3)NC(=O)C(C)(C)O4)n2)cc(OC)c1OC` [listing 2 of 2 here], the “scaled lipid accumulation score” value under setting [1] was 1.06 (active).
For the compound `COc1cc(Nc2ncc(F)c(Nc3ccc4c(n3)NC(=O)C(C)(C)O4)n2)cc(OC)c1OC` [R406 (free base)], the “scaled lipid accumulation score” value by setting is: under setting [2], 0.918 (active); under setting [1], 1.16 (active).
Regarding `COc1cc(Nc2ncc(F)c(Nc3ccc4c(n3)N(COP(=O)(O)O)C(=O)C(C)(C)O4)n2)cc(OC)c1OC` [Fostamatinib (R788)] [listing 2 of 2 here], the “scaled lipid accumulation score” value under setting [2] was 0.198.
Regarding `COc1cc(Nc2ncc(F)c(Nc3ccc4c(n3)NC(=O)C(C)(C)O4)n2)cc(OC)c1OC.O=S(=O)(O)c1ccccc1`, under setting [1], the “scaled lipid accumulation score” value is 0.882 (active).
